Screening results as filed in PubChem BioAssay.
Gli-Sufu antag: antagonists of Gli-Sufu signaling; Sufu-KO-LIGHT fibroblasts, Gli luciferase reporter luminescence; inhibition, % at 5 µM; 340,000 tested, 0.74% active;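 active = inhibition above about 55%, limit read from the data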
COUP-TFII inh: inhibitors of human COUP-TFII (NR2F2). HEK293T NGFI-A luciferase reporter, luminescence. 370,000 tested, 0.7% active. inhibition, % at 8.6 µM. P24468;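 active = inhibition above a per-plate cutoff, mean inhibition of test wells between control levels plus 3 SD, cut at about 38% in these data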;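 note: cells cotransfected with COUP-TFII expression vector driving the NGFI-A reporter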
GalR3 antagonist: blocks the human galanin receptor 3. O60755. HEK293 GalR3-CNG cAMP membrane potential fluorescence; galR3 body fused to GalR1 C-terminus. inhibition, % at 3 µM. 360,000 tested, 0.44% active;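 active = inhibition above the screen-wide average plus 3 SD, cut at about 13% in these data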;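 note: forskolin and galanin both at EC90 stimulate the cells; cAMP rise reported by CNG channel membrane potential dye signal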
Target sequence (O60755 1-299 limits assumed): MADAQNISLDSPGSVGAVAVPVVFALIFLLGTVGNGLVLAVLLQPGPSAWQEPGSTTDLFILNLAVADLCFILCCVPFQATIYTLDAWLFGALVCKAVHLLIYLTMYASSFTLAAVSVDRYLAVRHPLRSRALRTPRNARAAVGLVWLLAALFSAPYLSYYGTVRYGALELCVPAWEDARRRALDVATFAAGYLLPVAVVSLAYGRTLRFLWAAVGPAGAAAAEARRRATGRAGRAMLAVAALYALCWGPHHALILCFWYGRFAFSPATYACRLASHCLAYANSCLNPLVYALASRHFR
FXN GAA850 act: activators of GAA850 frataxin (FXN) promoter | activation, % at 6 µM | HEK293 lucGAA850 FXN promoter luciferase reporter, 24 h; percent of 10 µM SAHA response | AID 540364 | 360,000 tested, 0.56% active;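 active = activation above the average of all compounds screened plus 3 SD, cutoff fixed separately per campaign, cut at about 7.5% in these data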
SMARCA2 act: SMARCA2 function activation, primary screen; MG213 cells, MMTV-luciferase reporter, dexamethasone, overnight; activation, % at 9.1 µM; 370,000 tested, 1% active; AID 652017; in the data active = activation above about 7.8%
Cardio protect: protects H9c2 cardiomyocytes from peroxide injury; H2O2 injury protection, ATPLite, 2 h; protection from H2O2 cell death, % at 20 µM; 360,000 tested, 0.63% active;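 active = compounds giving at least 50% protection of heart cells from peroxide-induced death in the single-dose screen, raw or plate-pattern-corrected value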
SMARCA2 conf: SMARCA2 activation, confirmation screen; shares compounds with SMARCA2 act; MG213 cells, MMTV-luciferase with dexamethasone, luminescence, overnight; MG213 cells expressing E1A, Rb sequestered; DMSO wells 0%, reference activator 100%; activation, % at 9.1 µM; 3,500 tested, 30% active; AID 652260;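 active = activation above its plate's cutoff, the mean activation of tested wells plus 3 SD, cut at about 7.9% in these data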
GAL4-VP16 Luc: activates GAL4-VP16 luciferase, flagging SMARCA2 activator hits. HEK293 GAL4-VP16 pG5luc reporter, luciferase luminescence; scaled: DMSO wells 0%, SAHA wells 100%. activation, % at 9.1 µM. AID 686939. shares compounds with SMARCA2 act. 3,500 tested, 41% active;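 active = activation above the solvent-only control well mean plus 3 SD, averaged across control plates, cut at about 5.2% in these data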
Of the large screens only hits and unclear results are named; the others gave an inactive call (follow-up assays come after a bar, where shown). A selection: hits, their analogues and other compounds. The true share with any hit is near 3.4%.

Cc1cn([C@H]2C[C@H](O)[C@@H](/C=C/C(=O)NCc3ccco3)O2)c(=O)[nH]c1=O	SMARCA2 act 10.0 (no result: Gli-Sufu antag, FXN GAA850 act) | SMARCA2 conf inactive | GAL4-VP16 Luc inactive
O=S1(=O)CC(N2CCC(Cc3ccccc3)CC2)CN1C1CCCC1 (centres undefined)	none (no result: Gli-Sufu antag, FXN GAA850 act)
COc1ccc(-c2ccc(C(=O)NCc3ccc(N4CCN(C)CC4)cc3)c3occc23)c(C)c1	none (no result: Gli-Sufu antag)
Cc1nc2c(sc3nc(N4CCOCC4)c4c(c32)CC(C)(C)OC4)c(-c2ccc(Cl)cc2)c1C(=O)O	SMARCA2 act 8.4 | SMARCA2 conf inactive | GAL4-VP16 Luc inactive
Cc1ccc(NC(=O)CCC(=O)N/N=C/c2cccnc2)cc1	none
N/C(CS(=O)(=O)c1ccccn1)=N\OC(=O)c1ccccc1Cl	SMARCA2 act 10.9 | SMARCA2 conf inactive | GAL4-VP16 Luc 8.0
COc1ccc(C(=O)NCC(=O)N2CCN(c3ncccn3)CC2)cc1OC	SMARCA2 act 8.0 | SMARCA2 conf inactive | GAL4-VP16 Luc inactive
O=C(O)Cn1cc(/C=c2/sc3nc4ccccc4n3c2=O)c2ccccc21	SMARCA2 act 10 | SMARCA2 conf inactive | GAL4-VP16 Luc 8.8
COCCCn1c(=S)[nH]c2ccc(N3CCOCC3)cc2c1=O	none
CCN(CC)CCNC(CC(=O)Nc1ccc(Cl)cc1Cl)C(=O)O (centres undefined)	none
CCN(CC)CCCNc1nc2ccccc2c2[nH]c3ccc(OC)cc3c12	SMARCA2 act 54 | SMARCA2 conf inactive | GAL4-VP16 Luc inactive
O=C(Cn1sc2ccccc2c1=O)Nc1ccc(F)cc1	SMARCA2 act 9.2 (no result: Gli-Sufu antag) | SMARCA2 conf 11 | GAL4-VP16 Luc inactive
O=C1Nc2ccccc2/C1=C/c1cnc(-c2ccccc2)[nH]1	SMARCA2 act 18.1 | SMARCA2 conf 13.1 | GAL4-VP16 Luc 11.2
C[C@H]1COc2cc(N3CCSCC3)ccc2S(=O)(=O)N1C	none (no result: Gli-Sufu antag, GalR3 antagonist, FXN GAA850 act, Cardio protect)
COc1ccc(CN(C)C(=O)c2ccc3c(=O)n4c(nc3c2)CCC4)cc1	SMARCA2 act 8.2 | SMARCA2 conf inactive | GAL4-VP16 Luc inactive
N#C/C(=C\c1c[nH]c2ccccc12)C(=O)NC1CC1	SMARCA2 act 10 | SMARCA2 conf 11 | GAL4-VP16 Luc 11
CCN(CCC(=O)Nc1cc([N+](=O)[O-])ccc1OC)Cc1ccccc1	SMARCA2 act 9.7 | SMARCA2 conf inactive | GAL4-VP16 Luc inactive
Cc1ccc(N2CC(C(=O)O)CC2=O)cc1 (centres undefined)	none
Cc1ccc(OCC(=O)Nc2cccc(C)n2)c(C)c1	SMARCA2 act 10.5 | SMARCA2 conf inactive | GAL4-VP16 Luc 11.6
COc1ccc(OCc2cc(C(=O)N3CCCC(CO)C3)no2)c2ccccc12 (centres undefined)	none
CN(C)CCOc1nc(-c2ccccc2)nc2c1oc1ccccc12	SMARCA2 act 16.1 | SMARCA2 conf 31.2 | GAL4-VP16 Luc inactive
O=S(=O)(NCc1ccc(Cl)cc1)c1ccc(Br)cc1C1CC[C@@H](O)C1 (some centres undefined)	none (no result: Gli-Sufu antag, FXN GAA850 act, Cardio protect)
CCOC(=O)c1sc(NC(=O)CCN2CCN(C)CC2)c(C(=O)OCC)c1C	SMARCA2 act 8.4 | SMARCA2 conf inactive | GAL4-VP16 Luc inactive
CCCCCCCCN1C(=O)[C@@H](CC(=O)N2CCOCC2)C[C@@]2(C(=O)OC)C1=C[C@H](C1CCCC1)O[C@@H]2C	none (no result: Gli-Sufu antag, FXN GAA850 act, Cardio protect)
COc1cc(C)c(NC(=O)C(=S)NCCc2ccccc2)cc1C	none
NC(=S)c1ncc(C(F)(F)F)cc1Cl	SMARCA2 act 8.6 | SMARCA2 conf inactive | GAL4-VP16 Luc inactive
COc1ccc(-c2oc3c(c2C#CC2(O)CCCCC2)C(OC)CCC3)cc1 (centres undefined)	none (no result: Gli-Sufu antag, FXN GAA850 act, Cardio protect)
O=C(NC(=S)Nc1cccc(O)c1)C1CCCCC1	SMARCA2 act 8.2 | SMARCA2 conf inactive | GAL4-VP16 Luc 6.2
CC(=Cc1ccccc1)C=C1SC(=S)N(CCCC(=O)Nc2ccc(C(=O)O)cc2)C1=O	none (no result: Gli-Sufu antag)
CCOC(=O)N1CCc2c(sc3nc4n(c(=O)c23)N=C(c2ccc(OC)cc2)CS4)C1	none
O=C(COC(=O)c1cccnc1SCC(=O)NCc1ccccc1)NCc1ccccc1	SMARCA2 act 9.1 | SMARCA2 conf inactive | GAL4-VP16 Luc inactive
CCOc1ccc(NC(=S)NC(=O)c2c(Br)cnn2C)c([N+](=O)[O-])c1	none
